Screening data: PubChem BioAssay, National Center for Advancing Translational Sciences (NCATS)
An excerpt weighted towards active compounds, which were near 1.1% of everything screened.
TrxR1 inh – inhibitors of rat thioredoxin reductase 1. AID 588453. recombinant rTrxR1, NADPH fluorescence consumption, selenite substrate. actives 1% (n = 390,000). O89049. Potency, µM (doses to about 114 µM), most hits filed as inhibitors; further: nearly all actives have a fitted effect of over 65% in size
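Rat TrxR1 (90 nM in the dispensed reagent) was pre-reduced with 400 uM NADPH for 5 min at room temperature, then incubated with compound for 15 min. After 400 uM selenite was added, NADPH fluorescence (Ex 340/Em 450 nm) was followed for 8 min.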
GALK inhibitor – galactokinase (human) inhibition; P51570; Purified GALK, Kinase-Glo residual ATP luminescence; Potency, µM (top dose mostly 57.5 µM), usual class: inhibitors; actives 0.007% (n = 270,000); AID 1868
Target sequence (P51570 whole entry, looked up): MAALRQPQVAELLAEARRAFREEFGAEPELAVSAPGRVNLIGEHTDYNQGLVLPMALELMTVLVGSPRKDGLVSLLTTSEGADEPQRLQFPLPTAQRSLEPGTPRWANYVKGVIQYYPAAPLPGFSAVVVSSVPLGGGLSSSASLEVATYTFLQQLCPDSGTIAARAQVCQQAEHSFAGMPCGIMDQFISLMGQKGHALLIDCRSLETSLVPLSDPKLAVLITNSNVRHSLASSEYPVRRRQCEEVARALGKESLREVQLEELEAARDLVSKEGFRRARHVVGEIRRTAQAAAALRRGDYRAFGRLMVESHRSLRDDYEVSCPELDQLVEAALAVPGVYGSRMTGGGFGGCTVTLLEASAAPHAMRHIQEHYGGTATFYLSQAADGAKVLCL
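Galactose (100 uM) and ATP (35 uM) were turned over by 5 nM GALK for 1 h at RT. Kinase-Glo Plus then converted the remaining ATP into a luminescent signal.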
TrxR1 substrate – is turned over as a substrate by rat TrxR1. O89049. purified TrxR1 substrate turnover, NADPH consumption readout. Potency, µM (series often up to 114 µM). actives 0.01% (n = 390,000). AID 588456; further: nearly all actives have a fitted effect of over 50% in size
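Rat TrxR1, dispensed at 90 nM, was prereduced with 400 uM NADPH (final) for 5 min at ~22 deg C, then incubated with compound 15 min before 400 uM selenite. A first-read NADPH fluorescence drop versus no-compound background flagged substrates.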
PI4K2A block – blocks human PI4K2A kinase activity; Q9BTU6; purified PI4K2A, ADP-Glo luminescence, 1 h; active compounds read low; activity change, negative = inhibition, % at 76.9 µM; actives 0.13% (n = 420,000); AID 1346378; in the data active means activity change below about -50%; inconclusive means mostly about -30% to -49%
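Compounds are screened against recombinant PI4K2A using PI as substrate and ATP, the latter dispensed at 300 microM. Reactions run one hour at ambient temperature before ADP-Glo detection; full inhibition defined by wells lacking enzyme.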
Large screens that a line does not name were inactive. Unless noted, the call rests on the fitted dose curve; in most records, active means well fitted curve in the direction sought with a large enough effect; inconclusive means small, poorly fitted or top-dose-only effect, or another doubt; inactive means no such curve, though single readings can be large; an effect the other way counts as inactive or inconclusive.

CCN1CCN(Cc2c(O)ccc3c2O/C(=C\C=C\c2ccccc2)C3=O)CC1	none
CN(C)CCNc1oc(COc2ccc(Cl)cc2)nc1C#N	TrxR1 inh 14µM
CCC(=O)Oc1ccc(C/C(=N\O)c2ccc(O)cc2O)o1	TrxR1 inh 10µM
COCCN(CC(=O)NC1CCCCC1)C(=O)/C=C/C(=O)c1ccc(OC)cc1O	TrxR1 inh 2µM
CCOc1ccc(/C=C/C(=O)Nc2ccc3nc(N(CC)CC)cc(C)c3c2)cc1OC	none (no result: GALK inhibitor)
Cn1nc(-c2ccncc2)nc2c(=O)n(C)c(=O)nc1-2	TrxR1 inh 20µM, TrxR1 substrate 20µM (no result: GALK inhibitor, PI4K2A block)
CCCn1c(C)cc(/C=C(\C#N)C(=O)OCC(=O)Nc2ccc(OC)c(Cl)c2)c1C	TrxR1 inh 79µM
CCOc1cc(C2C(C(=O)OC)=C(C)NC3=C2C(=O)c2ccccc23)cc(Br)c1OCC (stereo not given)	none (no result: GALK inhibitor)
Cc1ccc(NC(=O)CSC2=C(C#N)C(c3ccc4c(c3)OCO4)C3=C(CCCC3=O)N2)c(C)c1 (stereo not given)	TrxR1 inh 28.2µM
COc1ccc(S(=O)(=O)N(CC(=O)Nc2cccc(C)c2)c2ccc(C)cc2)cc1OC	none (no result: GALK inhibitor)
O=C1C2CC=CCC2C(=O)N1Cc1ccccc1 (stereo not given)	none
CCCCCCc1ccc(C(=O)CCN(C)C)cc1	TrxR1 inh 10µM (no result: GALK inhibitor, PI4K2A block)
COc1cc2c(=O)c(C(=O)c3ccc(F)cc3)cn(Cc3cccc(F)c3)c2cc1OC	none (no result: GALK inhibitor)
CCC1CO/C(=C(\C(Cl)=C(Cl)Cl)[N+](=O)[O-])N1 (stereo not given)	TrxR1 inh 15.8µM
Cc1cccc(NC(=O)C2CC(=O)n3cnnc3S2)c1 (stereo not given)	TrxR1 inh 7.08µM
CCOc1ccc(C(=O)O/N=C(\N)c2ccccn2)cc1	PI4K2A block -87.9
CC(C)(C)CCN1CCC[C@H](NC(=O)COc2ccc(F)c(Cl)c2)C1	none (no result: TrxR1 inh, GALK inhibitor, TrxR1 substrate)
Oc1ccccc1CNc1cnc2ccccc2c1	none
CCOc1ccc(/C=C/C(=O)c2cc(Br)ccc(=O)c2O)cc1	TrxR1 inh 35µM
Cc1ccc(/C=C/C(=O)Nc2ccncc2)o1	TrxR1 inh 79µM
COc1ccccc1NC(=O)CCS(=O)(=O)c1ccc2nc(C)sc2c1	none (no result: GALK inhibitor)
CCN(CC)Cc1cc(O)c(CN(CC)CC)cc1O	TrxR1 inh 10µM
CCc1cccc(NC(=O)CCN2C(=O)c3ccccc3Sc3ncccc32)c1	TrxR1 inh 18µM (no result: GALK inhibitor)
CNC(=O)c1nnsc1S(=O)(=O)c1ccc(Cl)cc1	TrxR1 inh 0.28µM
Cc1nnc(NC(=O)c2nc(S(=O)(=O)Cc3ccccc3)ncc2Cl)s1	TrxR1 inh 13µM
O=C1C=CC(=O)c2c(O)c(N3CCN(CCOCCO)CC3)c(Br)c(O)c21	TrxR1 inh inconclusive, TrxR1 substrate inconclusive, PI4K2A block -60 (no result: GALK inhibitor)
O=C1CCCc2cc(S(=O)(=O)N3CCCC(C(=O)NCc4ccc(Cl)cc4)C3)ccc2N1 (stereo not given)	none (no result: GALK inhibitor)
COc1ccccc1Cc1nc2ccccc2nc1SCC(=O)NCc1ccccc1Cl	none (no result: GALK inhibitor)
O=C(COc1ccc(/C=C\[N+](=O)[O-])cc1)N1CCOCC1	TrxR1 inh 14µM
COc1ccc(NC(=S)Nc2ccccc2)cc1	none
COc1ccc(/C=N\Nc2ccccc2[N+](=O)[O-])c(C(=O)O)c1OC	none
O=C(CC1NCCNC1=O)Nc1ccc(F)c(Cl)c1 (stereo not given)	none (no result: GALK inhibitor)
CN1CCO/C1=C(\C(Cl)=C(Cl)Cl)[N+](=O)[O-]	none
OC(c1ccccc1)(c1ccccc1)C1CCN(CCCNc2cccc(OC(F)(F)F)c2)CC1	none (no result: TrxR1 inh, GALK inhibitor, TrxR1 substrate)
N/C(=N\OC(=O)c1ccccc1)c1ccccn1	PI4K2A block -67.4
CCCOc1ccc(N2C(=O)CC(SCCN)C2=O)cc1 (stereo not given)	TrxR1 inh 79.4µM
Cc1ccc(NC(=O)CC(C)S(=O)(=O)c2ccc3c(c2)NC(=O)CO3)cc1Cl (stereo not given)	none (no result: GALK inhibitor)
COc1ccc(-c2noc(N3CCC(C(=O)N4CCN(c5cccc(OC)c5)CC4)CC3)n2)cc1	none (no result: GALK inhibitor)
COc1cccc(-c2nn(C)c3sc(C(=O)NCc4ccc(C)o4)cc23)c1	TrxR1 inh 32µM
O=C(NC(=C(Cl)Cl)S(=O)(=O)c1ccc(Cl)cc1)c1ccccc1	TrxR1 inh 45µM (no result: GALK inhibitor)
CCCC/C=C1/[C@@H](CC)N(Cc2ccc(OC)cc2OC)C2=N[C@@H](c3ccccc3)CC(=O)N21	none (no result: TrxR1 inh, GALK inhibitor, TrxR1 substrate)
O=C(c1ccccc1)c1cc(Cl)ccc1N1C(=O)C=CC1=O	TrxR1 inh 0.79µM
COC(=O)c1c(Oc2ccc(Br)cc2)nnc(-c2ccccc2)c1-c1ccccc1	none (no result: GALK inhibitor)
CCSc1ncc(Cl)c(C(=O)Nc2ccc(S(=O)(=O)N(C)c3ccccc3)cc2)n1	none (no result: GALK inhibitor)
c1ccc(-c2nc3nc4ccccc4nc3n2Cc2ccco2)cc1	TrxR1 inh 32µM
COc1cc2[nH]c(=S)nc(Nc3ccc(NC(C)=O)cc3)c2cc1OC	TrxR1 inh 10µM
CCC(=O)OCCNc1cc(Sc2nc3ccccc3s2)c2nonc2c1[N+](=O)[O-]	TrxR1 inh 0.282µM
Cc1ccccc1NC(=O)CSc1nc2c(c(=O)n(C)c(=O)n2C)n1Cc1ccccc1F	none (no result: GALK inhibitor)
CC(C)(C)n1ncc2c(=O)n(Cc3ccc(OC(F)(F)F)cc3)cnc21	none (no result: GALK inhibitor, PI4K2A block)
COc1cc(C(=O)Nc2ccncc2)cc(OC)c1OC	none
CC(=O)Nc1ccc(N(C(=O)c2cnccn2)C(C(=O)NC2CCCCC2)c2ccc(F)cc2)cc1 (stereo not given)	none
COc1ccc(S(=O)(=O)n2nc(OC(=O)c3ccncc3)cc2N)cc1	TrxR1 inh 28µM
CCc1ccc(NC(=O)CC2C(=O)OCCN2CC)cc1 (stereo not given)	TrxR1 inh 6.3µM (no result: GALK inhibitor)
COc1cc2c(NC3CCN(C)CC3)nc(N3CCCN(C)CC3)nc2cc1OCCN(C)C	none (no result: GALK inhibitor, PI4K2A block)
CC(C(O)c1cc(=O)c(OCc2ccccc2)co1)[N+](=O)[O-] (stereo not given)	none (no result: GALK inhibitor)
Cc1ccc(C)c(C(=O)C[n+]2cccc(Br)c2)c1	none (no result: GALK inhibitor, PI4K2A block)
CC(NC(=O)COC(=O)C1CCN(c2ccc(C(F)(F)F)cn2)CC1)c1ccc(F)cc1 (stereo not given)	none (no result: GALK inhibitor)
COc1ccc(N2C(=O)CC(NCC#N)C2=O)cc1 (stereo not given)	TrxR1 inh 31.6µM
COc1ccc(Nc2oc(COc3ccccc3OC)nc2C#N)cc1	TrxR1 inh 45µM
Cc1ccc(C(=O)CCS(=O)(=O)c2ccc(Br)cc2)cc1	TrxR1 inh 0.5µM
Cn1c(N)c(C(=O)CSc2nnc(C3CC3)n2N)c(=O)n(C)c1=O	none (no result: GALK inhibitor)
CCOCN(C(=O)Cn1cnc2cc(C)c(C)cc21)c1c(C)cccc1CC	none (no result: GALK inhibitor)
Cc1cccc(CNC(=O)c2ccc3c(c2)N(C)C(=O)C2CCCCN32)c1 (stereo not given)	none (no result: GALK inhibitor)
COc1ccc(CN(C(=O)/C=C/C(=O)c2ccc(OC)cc2O)C(C(=O)NC2CCCCC2)c2ccncc2)cc1 (stereo not given)	none
CC(=O)Nc1ccc(N(C(=O)c2cnccn2)C(C(=O)NC2CCCCC2)c2ccc(O)cc2)cc1 (stereo not given)	TrxR1 inh 7.08µM
CC(NC(=O)/C(C#N)=C/c1ccc(Cl)c([N+](=O)[O-])c1)c1ccccc1 (stereo not given)	TrxR1 inh 39.8µM
